Values joined by “and” are separate entries in the source; they are usually repeats but may differ in a detail not shown here. Identical values can stand only once. Compounds without any hit were thinned out: in the full panel of roughly 79,000, 15% have a hit. Unmarked numbers belong to inactive results. Active and inactive are the calls of the source. Cut-off read from the data, not from the text of the source: active = growth inhibition above about 70%; inactive = the rest.
What was measured:
[1] = NCI Yeast Anticancer Drug Screen. Data for the rad50 strain (AID 155);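 note: 0% = growth of vehicle-only cultures of the same strain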; details: S. cerevisiae rad50 strain growth inhibition, stronger effect = higher value
Outline: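 Yeast carrying a defined DNA repair defect were exposed to test compounds, and growth was compared with vehicle-treated controls to give percent inhibition.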

[2] = NCI Yeast Anticancer Drug Screen. Data for the mec2-1 strain (AID 157); details: S. cerevisiae mec2-1 strain, stronger effect = higher value
Outline: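 Vehicle-treated cultures served as reference for growth inhibition of compound-exposed mec2-1 yeast.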

[3] = NCI Yeast Anticancer Drug Screen. Data for the sgs1 mgt1 strain (AID 161);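 note: 0% = growth of cultures given vehicle only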; details: S. cerevisiae sgs1 mgt1 strain, stronger effect = higher value
Outline: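 Test agents were incubated with a DNA-repair-mutant yeast strain. Growth was then read and compared against vehicle-treated controls.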

[4] = NCI Yeast Anticancer Drug Screen. Data for the cln2 rad14 strain (AID 165);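 note: 0% = growth equal to vehicle treated cultures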; details: S. cerevisiae cln2 rad14 strain, stronger effect = higher value
Outline: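 Each compound was tested on cln2 rad14 yeast. Inhibition of growth was calculated against vehicle-exposed controls.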

[5] = NCI Yeast Anticancer Drug Screen. Data for the bub3 strain (AID 167); details: S. cerevisiae bub3 mutant strain, stronger effect = higher value
Outline: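 Compounds were applied to a genetically altered yeast strain carrying a cell-cycle control defect. Growth inhibition was scored against vehicle-treated controls.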

[6] = NCI Yeast Anticancer Drug Screen. Data for the mlh1 rad18 strain (AID 175); details: S. cerevisiae mlh1 rad18 strain growth inhibition, stronger effect = higher value
Outline: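 Vehicle-treated cultures served as the reference for growth inhibition in a yeast strain carrying DNA damage repair alterations exposed to each compound.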

[7] = at 5.0 µM (retest, dose inferred, filed as 0.5)
[8] = at 50.0 µM (retest, dose inferred, filed as 5.0)

SMILES | growth inhibition [1, 7] | growth inhibition [1, 8] | growth inhibition ([1]; at 50.0 µM) | growth inhibition [2, 7] | growth inhibition [2, 8] | growth inhibition ([2]; at 50.0 µM) | growth inhibition [3, 7] | growth inhibition [3, 8] | growth inhibition ([3]; at 50.0 µM) | growth inhibition [4, 7] | growth inhibition [4, 8] | growth inhibition ([4]; at 50.0 µM) | growth inhibition [5, 7] | growth inhibition [5, 8] | growth inhibition ([5]; at 50.0 µM) | growth inhibition [6, 7] | growth inhibition [6, 8] | growth inhibition ([6]; at 50.0 µM)
CCOc1ccc2c(c1)n([O-])c1ccccc1[n+]2=O | 88% (active) | 98% (active) | 56% | 12% | 99% (active) | 97.4% (active) | 55% | 99% (active) | 99.2% (active) | 31% | 98% (active) | 98.1% (active) | 17% | 98% (active) | 98.8% (active) | 81% (active) | 98% (active) | 99.1% (active)
CCOC(=O)/C=C(\CC(=O)OCC)C(=O)OCC | -3% | 3% | 99.5% (active) | -1% | -8% | 99.7% (active) | -1% | 5% | 99.2% (active) | -3% | -6% | 13.4% | 4% | 25% | 99.5% (active) | -3% | -2% | 99.3% (active)
Oc1c(Cl)cc(Cl)cc1/C=C1\C=Nc2ccccc21 | 1% | -5% | 2.75% | -11% | 5% | 14.9% | -7% | 5% | -14.2% | 13% | 20% | 13.6% | 3% | 23% | 5.2% | -3% | -3% | 4.95%
O=C(O)c1c2c(cc3c1CC1(Cc4ccccc4C1=O)C3)CCC2 (stereo not given) | 7% | 7% | 81.2% (active) | 21% | 21% | 89% (active) | 20% | 20% | 84.8% (active) | -10% | -10% | 84.2% (active) | 16% | 16% | 84.2% (active) | 24% | 24% | 77.9% (active)
CCC(C(c1ccc(Cl)cc1)c1ccc(Cl)c(Cl)c1)[N+](=O)[O-] (stereo not given) | 4% | 12% | 8.3% | 0% | 17% | -4.05% | 4% | 12% | 14.1% | – | – | – | 19% | 38% | 47.5% | 1% | 32% | 5.3%
CSc1nc2ccccc2s1 | -5% | 8% | 24.1% | -2% | 3% | 23.3% | -1% | 4% | -19.4% | – | – | – | -3% | -1% | -8.3% | -3% | 5% | 4.2%
O=C(O)C(O)C(O)C(O)C(O)CO.[Ag] (stereo not given) | 99% (active) | 98% (active) | 99.2% (active) | 99% (active) | 99% (active) | 99.3% (active) | 99% (active) | 99% (active) | 99.5% (active) | 99% (active) | 98% (active) | 99.3% (active) | 99% (active) | 98% (active) | 99.3% (active) | 99% (active) | 98% (active) | 99% (active)
COc1ccc2c(C(=O)c3ccccc3)c3[n+](cc2c1OC)CCc1cc2c(cc1-3)OCO2 | -1% | 38% | 65.7% | -21% | 22% | 53.6% | -4% | 20% | 52.1% | – | – | – | -4% | 24% | 50.3% | -2% | 24% | 75.5% (active)
N#CC(C(=O)CCCC(=O)Nc1cccc([N+](=O)[O-])c1)c1cccc2ccccc12 (stereo not given) | 8% | 10% | 32.5% | 18% | 3% | 22.1% | 8% | 7% | 17.1% | – | – | – | 4% | 2% | 6.2% | 5% | 18% | 31.2%
CCCCCCCCc1cc[n+](C2=C([O-])c3ccccc3C(=O)C2=O)cc1 | 99% (active) | 97% (active) | 98.8% (active) | 100% (active) | 93% (active) | 98.2% (active) | 100% (active) | 98% (active) | 99% (active) | – | – | – | 99% (active) | 99% (active) | 98.8% (active) | 100% (active) | 99% (active) | 98.2% (active)
CCOP(=O)(OCC)/C(C#N)=C/c1ccc(Oc2ccccc2)cc1 | -12% | 97% (active) | 90.2% (active) | – | – | – | -11% | 97% (active) | 91.5% (active) | -5% | 98% (active) | 90.6% (active) | -3% | 94% (active) | 90.5% (active) | 1% | 97% (active) | 89.8% (active)
O=C(c1ccccc1)C1(C(=O)c2ccccc2)/C(=N\O)C2CCC1C2 (stereo not given) | – | – | – | 1% | 96% (active) | 12.7% | -2% | 95% (active) | 9.75% | – | – | – | 0% | 95% (active) | 53.1% | 12% | 93% (active) | 13.7%
C/C(=N\NC(=S)N1CCN(C2CCCCCC2)CC1)c1ccccn1 | -4% | 99% (active) | 50.5% | – | – | – | -4% | 99% (active) | 26.1% | 8% | 99% (active) | 42% | -17% | 99% (active) | 19.4% | 14% | 99% (active) | 40%
O=C1NC(=O)/C(=C/c2ccc(S(=O)(=O)N/N=C\C(O)C(O)C(O)C(O)CO)cc2)N1 (stereo not given) | – | – | 3.55% and -20.8% and 1.5% | – | – | -3.7% and 38.8% and 12.5% | – | – | -19.6% and 19.2% and -13.3% | – | – | 2.3% and 4.95% and 8.9% | – | – | -17.4% and -6.2% and 3.65% | – | – | 15.4% and 28.7% and 13.4%
C=COCCN1CCN(CCCN2c3ccccc3Sc3ccc(C(F)(F)F)cc32)CC1 | – | – | – | -4% | 99% (active) | 99% (active) | -1% | 99% (active) | 99.7% (active) | -2% | 99% (active) | 98.7% (active) | 1% | 99% (active) | 98.5% (active) | 1% | 99% (active) | 99.3% (active)
COc1ccccc1NC(=O)c1ccccc1F | – | – | – | -47% | -41% | 10.7% | -61% | -17% | 0.2% | -60% | -72% | 4.65% | -70% | 9% | -3.5% | -147% | -43% | -9.6%
CCOC(=O)CCC(N)C(=O)OCC (stereo not given) | – | – | 20.8% and 1.45% and -26.1% | – | – | -4.05% and -5.05% and -0.15% | – | – | 8.4% and -2% and -19.9% | – | – | 5.9% and -29.1% and -40.6% | – | – | 1.45% and 7.05% and -8.7% | – | – | 10.9% and 23.9% and -16.1%
CC1=C(C(=O)OC(C)C)C(c2ccccc2[N+](=O)[O-])C(C(=O)OC(CO[N+](=O)[O-])CO[N+](=O)[O-])=C(C)N1 (stereo not given) | 17% | 24% | 83.6% (active) | – | – | – | -20% | -8% | 89.1% (active) | 2% | 22% | 83.9% (active) | -5% | 25% | 87.2% (active) | 18% | 19% | 81.7% (active)
Cc1cccc(NC(=O)c2cc3cc(N=Nc4ccccc4Cl)ccc3oc2=O)c1 | 6% | 6% | 78.5% (active) | – | – | – | 22% | 22% | 75.4% (active) | 3% | 3% | 35% | 6% | 6% | 78.3% (active) | 7% | 7% | 70.7% (active)
Oc1ccc(O)c2c(O)c3ccccc3c(O)c12 | 24% | 86% (active) | 76.7% (active) | – | – | – | 10% | 85% (active) | 80.5% (active) | 15% | 58% | 30.9% | 3% | 82% (active) | 65.7% | 20% | 94% (active) | 78.9% (active)
COc1cc(/C=C2\CCOC2=O)ccc1O | – | – | 1% and -1.15% and 3.7% | – | – | -1.45% and 31.7% and 1.8% | – | – | -7.55% and 1.8% and -18.2% | – | – | -9.15% and 14.1% and -3.85% | – | – | 3.6% and 13.2% and 9.3% | – | – | -5.35% and -1.3% and -13.3%

Source: PubChem BioAssay (NCI)
